Screening data from PubChem BioAssay.
Rows were chosen to be rich in hits. Some 2.9% of all compounds tested hit in one or more screens of this group.
DRD3 agonist = qHTS of D3 Dopamine Receptor Agonist: qHTS; hit rate 0.58% among 410,000; D3R DiscoveRx beta-arrestin cells, luminescence, 90 min; max activation, %; D(3) dopamine receptor (Homo sapiens), P35462; in the data active = max activation above about 30%; note: 0% is about no effect
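Cells at 1500/well, incubated overnight, then treated with pinned compounds (dopamine as control) for 90 min at 37 degrees C. DiscoveRx reagent added for 30 - 60 minutes at room temperature; luminescence read.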
Rango complex inh = qHTS Assay for Inhibitors of Rango (Ran-regulated importin-beta cargo) - Importin beta complex formation. AID 540263, 2011. hit rate 0.031% among 340,000. Potency, µM (series often up to 92.2 µM), for the others: at the highest dose inhibition of complex formation. Rango CFP/YFP FRET sensor + importin beta, 45 min;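 note: potency is the fitted concentration of half-maximal effect; 0% = DMSO wells and 100% = buffer wells lacking importin beta; nearly all actives have a fitted effect of over 15% in size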
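FRET biosensor (snurportin 1 IBB flanked by EYFP and cerulean), 50 nM, with compound 5 min, then 0.125 microM importin beta in PBS, 1 mM DTT, 0.02% Tween-20, 0.1% BSA. CFP/YFP ratio read after 45 min at room temperature; pre-read flags interference.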
Rango dissoc inh = qHTS Assay for Inhibitors of RanGTP induced Rango (Ran-regulated importin-beta cargo) - Importin beta complex dissociation. Snurportin-1 (Homo sapiens) + GTP-binding nuclear protein Ran (Homo sapiens) + Importin …. Biochemical FRET Rango-importin beta, RanGTP-induced dissociation. Potency, µM (doses to about 46.1 µM), for inactives: top-dose activity change, negative = inhibition. hit rate 0.071% among 340,000. AID 540253, 2011; note: potency is the fitted concentration of half-maximal effect; % of control where 0% means no effect; nearly all actives have a fitted effect of over 45% in size
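Rango/importin beta premix (0.1/0.25 uM final), PBS + 1 mM DTT + 0.02% Tween-20 + 0.1% BSA; cpd 5 min RT; FRET pre-read; + RanGTP-RCC1 (0.6 uM Ran, 2 mM GTP, 0.2 uM RCC1); 45 min RT; FRET post-read, ex 430, em 486/530 nm.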
MmCpn inh = Inhibitors of TCP-1 ring complex (TRiC) of Methanococcus maripaludis (MmCpn): qHTS; AID 504842, 2011; Potency, µM (titrated, usually from 76.9 µM), for the others: at the top dose activity, negative = inhibition, hits mostly inhibitors; Chaperonin Mm-Cpn (Methanococcus maripaludis); purified Mm-Cpn ATPase, ADP Transcreener TR-FRET; hit rate 0.031% among 330,000; active = well fitted inhibition curve with a large enough effect; inconclusive = small, poorly fitted or top-dose-only effect; note: potency is the fitted concentration of half-maximal effect; % is set by controls: 0 for no effect and ±100 for the full control effect; nearly all actives have a fitted effect of over 80% in size
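Compound-treated chaperonin, 25 nM final, turns over 10 uM ATP at 37°C for 30 min following a 10 min preincubation; ADP generated competes with ADP-d2 for Eu-cryptate antibody, lowering FRET.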
DRD3 antagonist = qHTS of D3 Dopamine Receptor Antagonist: qHTS; max response, negative = inhibition, %; hit rate 2.5% among 360,000; D(3) dopamine receptor (Homo sapiens), P35462; D3R cells, DiscoveRx beta-arrestin luminescence, antagonist mode; stronger effect = lower value; in the data active = max response below about -50%; inconclusive = no clear call, values can overlap the other calls; note: % is set by controls: 0 for no effect and ±100 for the full control effect
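Cells plated overnight at 1500 cells/well, then exposed to library compounds with dopamine controls for 90 minutes at 37 degrees C. DiscoveRx reagent added for 30–60 minutes at room temperature; luminescence read, quantitative HTS format.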
PTAP TSG101 blk = qHTS Assay for Iinhibitors of HIV-1 Budding by Blocking the Interaction of PTAP/TSG101. Tumor susceptibility gene 101 protein (Homo sapiens), Q99816. Potency, µM (series often up to 115 µM), without a hit: top-dose activity change, negative = inhibition, most hits filed as inhibitors. 340,000 tested, under 10 active. Fluorescence polarization, FITC-PTAP peptide / Tsg101 binding; active = well fitted inhibition curve with a large enough effect in the main read-out, with a control signal flat, not every such curve was filed as active; inconclusive = small, poorly fitted or top-dose-only effect, or effect the other way, or a change in a side signal; inactive = no such curve, though single readings can be large or run the other way; note: potency is the fitted concentration of half-maximal effect; % of control where 0% means no effect
Target sequence (Q99816 whole entry, looked up): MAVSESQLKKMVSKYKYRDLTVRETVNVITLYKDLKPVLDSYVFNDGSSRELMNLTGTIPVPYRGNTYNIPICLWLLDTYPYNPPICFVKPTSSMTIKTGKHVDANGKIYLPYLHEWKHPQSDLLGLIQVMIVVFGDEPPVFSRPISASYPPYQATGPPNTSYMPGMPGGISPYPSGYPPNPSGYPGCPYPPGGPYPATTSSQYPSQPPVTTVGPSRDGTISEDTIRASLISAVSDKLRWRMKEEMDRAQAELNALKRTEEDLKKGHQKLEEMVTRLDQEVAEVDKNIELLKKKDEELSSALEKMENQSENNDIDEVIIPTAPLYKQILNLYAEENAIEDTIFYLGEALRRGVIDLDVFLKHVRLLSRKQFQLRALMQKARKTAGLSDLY
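Compounds were pin-transferred onto Tsg101 binding domain (10 uM final) in HEPES pH 7.5 buffer, then FITC-PTAP peptide was added at 50 nM final. After 20 min at RT, polarization reported peptide displacement across a qHTS concentration series.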
Starred values were filed as active, the others as inactive; ? = inconclusive; · = no result given. Unless noted, calls come from the whole dose curve.

SMILES	DRD3 agonist	Rango complex inh	Rango dissoc inh	MmCpn inh	DRD3 antagonist	PTAP TSG101 blk
O=C1CC2(CCCC2)CC(=O)N1CCCCN1CCN(c2ncccn2)CC1	-89	3%	-22%	2%	-100*	2%
COc1cccc(-c2nn(-c3ccc(C)cc3)cc2C(=O)NCC2CCCO2)c1 (stereo not given)	-22	0%	0%	0%	-23	0%
O=C(OCC(=O)N1CCCc2ccccc21)c1ccc(S(=O)(=O)C(F)F)cc1	4	-6%	-3%	2%	4	1%
CC1(C)Cc2cccc(OC(=O)NC3CCCCC3)c2O1	-4	·	·	·	-17	·
CCCCOC(=O)c1ccc(NS(=O)(=O)c2c(C)nc3scc(C)n3c2=O)cc1	36*	·	·	·	·	·
O=C(NCc1cccnc1)c1nc(-c2ccc(C(F)(F)F)cc2)no1	-4	-2%	-8%	1%	-59*	-1%
CCCCn1cnc2cc(NCc3ccccc3Cl)ccc21	0	·	·	·	·	·
COc1ccc(-c2nc(-c3cccc(C)c3)no2)cc1OC	65*	0%	0%	-1%	22	-3%
O=C(CN1CCC(n2nnc3cc(F)ccc32)CC1)NNC(=O)c1ccccc1	-25	0%	-10%	-3%	?	-10%
C#CCNC(=O)C1=C[C@@H](c2ccc(Br)cc2)[C@H](CCCO)[C@@H](OCC)O1	-3	?	4%	·	24	-2%
Nc1nc(N=Nc2ccc(O)cc2)cc(=O)[nH]1	-22	·	·	·	-90*	·
CCCn1cc(CN2CCCC(C(=O)c3ccc4c(c3)OCO4)C2)c(C)n1 (stereo not given)	-21	0%	4%	0%	-53*	-8%
Cc1c(C(=O)NC2CCN(Cc3ccccc3)C2)oc2ccc(Br)cc12 (stereo not given)	-20	2%	29%	-1%	-59*	1%
Cc1noc(C)c1COc1ccc(C(=O)NCC2CCCO2)cc1 (stereo not given)	-6	6%	17%	1%	-52*	2%
Cc1cc(-c2ccc(C)c(S(=O)(=O)NCCCN3CCN(c4ccccc4F)CC3)c2)on1	4	-3%	9%	1%	-68*	0%
O=C(CCN1CCN(c2ccccn2)CC1)Nc1ccc(F)cc1	9	3%	-3%	-1%	?	-5%
Cc1ccc(S(=O)(=O)N2CCOCC2)cc1NC(=O)CNCc1ccccn1	52*	3%	17%	-3%	1	1%
Nc1ccc(-c2c3ccc(=O)cc-3oc3cc(O)ccc23)cc1C(=O)O	-16	?	?	-2%	-55*	?
CCNCCNc1ccc(Cl)cc1[N+](=O)[O-]	-11	0%	21%	·	-75*	-5%
O=[N+]([O-])c1ccc(O)c2cccnc12	-3	2%	19%	0%	-26	-2%
O=C(Cn1cnc2ccccc2c1=O)Nc1cccc(-c2nnc3n2CCCCC3)c1	-1	-3%	-7%	0%	-51*	-7%
Cc1cccnc1NC1CCCCC1	-1	1%	2%	2%	-11	-3%
Cc1ccc(NC(=O)C2CCN(S(=O)(=O)c3ccc4[nH]c5c(c4c3)CCCCC5)CC2)cc1	2	·	·	·	·	·
CC1(C)CC(=O)C2=C(C1)Nc1cc(Cl)ccc1S2	31*	4%	14%	-4%	14	-2%
CC1CCN(c2nc3c(S(=O)(=O)c4ccc(Cl)cc4)nnn3c3ccsc23)CC1	13	·	·	·	·	·
SMILES	DRD3 agonist	Rango complex inh	Rango dissoc inh	MmCpn inh	DRD3 antagonist	PTAP TSG101 blk
CN(C)CCN(C(=O)c1ccc2ccccc2c1)c1nc2ccc(Br)cc2s1	-5	-1%	-5%	-1%	-55*	-2%
COc1cccc(CN2C(=O)c3ccccc3C2C(=O)NCCc2ccccc2)c1 (stereo not given)	-2	·	·	·	·	·
CC1CN(S(=O)(=O)c2cccc(C(=O)OCc3cc(=O)oc4cc(O)ccc34)c2)CC(C)O1 (stereo not given)	-10	?	?	-5%	-56*	-8%
COCCn1c(C)cc(O)c(C(c2ccccc2)N2CCN(C)CC2)c1=O (stereo not given)	-7	·	·	·	·	·
O=C(/C=C/c1cccs1)NC(=S)NNC(=O)Cc1cccs1	4	-1%	16%	-3%	-80*	-6%
Cc1cccc(NC(=O)c2ccc(-n3c(C)nnc3C)cc2)c1	5	·	·	·	·	·
O=C1c2ccccc2S(=O)(=O)c2cc(N3CCN(c4ccccc4)CC3)ccc21	52*	1%	-5%	·	78	0%
CC(=O)O[C@@H]1CC2CCC1(C)C2(C)C (stereo not given in full)	8	·	·	·	·	·
CCc1ccc(N2CC(c3nc4ccccc4n3Cc3ccccc3C)CC2=O)cc1 (stereo not given)	7	·	·	·	·	·
O=C(CCC(F)(F)F)N1CCCC(CO)(CCc2ccccc2)C1 (stereo not given)	23	3%	18%	-1%	12	-5%
CCc1noc(C)c1C(=O)N1CCCC(N2CCN(c3ccccc3F)CC2)C1 (stereo not given)	0	1%	0%	0%	-15	-2%
COc1ccc(Cl)cc1N1CCN(CCNC(=O)Nc2ccccc2C)CC1	-17	-2%	12%	1%	-131*	-5%
C=C1C(=O)OC2C1CCC(C)=C1C(=O)C3OC3(C)C12 (stereo not given)	-58	1%	-1%	·	-129*	0%
COc1ccccc1NC(=O)C(=O)NCC(c1ccco1)N1CCc2ccccc2C1 (stereo not given)	-4	2%	-5%	-13%	-3	-1%
CCOc1ccccc1C(=O)NCCCN1CCN(CCCNC(=O)c2ccccc2OCC)CC1	-3	0%	-10%	1%	-53*	-4%
CCn1cc(S(=O)(=O)c2cc(C)cc(C)c2)c(=O)c2cc(F)c(N3CCCCC3)cc21	-3	·	·	·	·	·
